# From PubChem
# AGP1-GFP MLPCN = alters AGP1-GFP fluorescence in TOR pathway yeast screen; S. cerevisiae AGP1-GFP multiplex flow cytometry, 3 h; GFP as percent of DMSO wells; GFP response vs DMSO, % at 10 µM; hit rate 0.02% among 320,000;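 active means GFP response relative to DMSO above a set limit, near screen average plus 3 SD, cut at about 150% in these data; inconclusive means fewer than 70 cells counted for the yeast strain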;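 further: median GFP channel fluorescence of the gated AGP1 strain per well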
# LAP4 TOR yeast = modulators of TOR pathway LAP4-GFP in S. cerevisiae; GFP response vs DMSO, % at 10 µM; S. cerevisiae LAP4-GFP multiplex, flow cytometry GFP, 3 h; median GFP as percent of DMSO wells; hit rate 0.34% among 320,000;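 active means GFP response vs DMSO above a set limit, about the screen mean plus 3 SD, cut at about 150% in these data; inconclusive means under 70 cell events counted for the yeast strain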
# DSG3 Ab inh = human desmoglein-3 autoantibody binding inhibition. P32926. DSG3-coupled beads, scFv-anti-DSG3-GFP binding, flow cytometry; stronger effect = lower value. binding (percent of control), % at 10 µM. hit rate 0.48% among 310,000;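 active means binding more than 3 SD below its plate's average and above zero; inconclusive means below that plate limit but binding exactly zero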;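 further: hits lower antibody fragment binding to DSG3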
# Target sequence (P32926 whole entry, looked up, the tested form may be a part): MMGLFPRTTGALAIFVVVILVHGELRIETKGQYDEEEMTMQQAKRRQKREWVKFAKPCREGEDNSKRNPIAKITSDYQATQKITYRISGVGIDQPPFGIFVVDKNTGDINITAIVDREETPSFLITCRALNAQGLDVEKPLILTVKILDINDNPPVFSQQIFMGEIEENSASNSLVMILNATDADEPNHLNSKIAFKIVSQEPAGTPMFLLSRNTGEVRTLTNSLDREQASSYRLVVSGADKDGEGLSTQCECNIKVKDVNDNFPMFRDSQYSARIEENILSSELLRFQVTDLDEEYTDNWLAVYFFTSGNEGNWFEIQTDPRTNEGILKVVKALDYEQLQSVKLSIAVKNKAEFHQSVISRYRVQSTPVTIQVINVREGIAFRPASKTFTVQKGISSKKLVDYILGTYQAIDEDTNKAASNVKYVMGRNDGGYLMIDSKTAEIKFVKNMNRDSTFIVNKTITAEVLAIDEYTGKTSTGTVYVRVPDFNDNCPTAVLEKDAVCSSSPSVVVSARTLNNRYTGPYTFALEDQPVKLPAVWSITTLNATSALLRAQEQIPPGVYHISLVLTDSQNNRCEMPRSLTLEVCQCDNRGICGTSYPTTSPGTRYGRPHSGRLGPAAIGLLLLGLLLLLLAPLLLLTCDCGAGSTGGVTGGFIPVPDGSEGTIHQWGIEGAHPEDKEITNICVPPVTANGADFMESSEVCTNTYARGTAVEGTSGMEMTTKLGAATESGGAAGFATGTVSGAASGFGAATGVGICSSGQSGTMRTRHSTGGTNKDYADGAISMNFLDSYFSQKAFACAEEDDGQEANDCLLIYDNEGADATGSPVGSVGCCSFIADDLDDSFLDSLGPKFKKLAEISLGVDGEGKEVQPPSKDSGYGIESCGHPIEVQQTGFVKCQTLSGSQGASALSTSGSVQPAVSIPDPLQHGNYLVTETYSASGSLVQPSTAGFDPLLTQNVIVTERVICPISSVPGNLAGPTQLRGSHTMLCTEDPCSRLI
# MEP2 TOR yeast = modulators of TOR pathway MEP2-GFP in S. cerevisiae; S. cerevisiae MEP2-GFP strain, flow cytometry GFP, 3 h; 100% = DMSO control level; GFP response vs DMSO, % at 10 µM; hit rate 0.51% among 330,000;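 active means GFP response versus DMSO above a set limit, roughly screen mean plus 3 SD, cut at about 180% in these data; inconclusive means fewer than 70 cells counted for a yeast strain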;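 further: median GFP fluorescence of the barcode-gated MEP2-GFP cells per well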
# RPL19A-GFP yeast = modulators of TOR pathway RPL19A-GFP in S. cerevisiae | S. cerevisiae RPL19A-GFP strain, flow cytometry, 3 h; stronger effect = lower value | percent response vs DMSO, % at 10 µM | AID 2025 | hit rate 0.3% among 330,000;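 active means percent response vs DMSO below 50%; inconclusive means fewer than 70 events counted for the yeast strain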;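 further: median channel GFP fluorescence of the barcoded RPL19A-GFP strain; lower means less RPL19A-GFP as with rapamycin TOR inhibition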
# CIT2 TOR yeast = alters CIT2-GFP fluorescence in TOR pathway yeast screen. hit rate 0.065% among 320,000. S. cerevisiae CIT2-GFP strain, flow cytometry, 3 h; 100 means same as DMSO wells. GFP response vs DMSO, % at 10 µM;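 active means GFP response relative to DMSO above a set limit, near the screen mean plus 3 SD, cut at about 150% in these data; inconclusive means Fewer than 70 cells measured for a yeast strain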;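 further: ratio of well median GFP fluorescence to mean of DMSO wells on the plate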
# Hits are given with their value; . = inactive; ? = inconclusive; / = no result shown; [ ] = another dose, or the depositor's remark. In the library only some 1.2% were active in any assay of this set; here they are far more common.
SMILES,AGP1-GFP MLPCN,LAP4 TOR yeast,DSG3 Ab inh,MEP2 TOR yeast,RPL19A-GFP yeast,CIT2 TOR yeast
Cc1ccc(C(=O)N/C(=C\c2cccs2)C(=O)NC2CCCCC2)cc1,.,.,.,.,.,.
O=C(CN1CCN(Cc2ccccc2Cl)C1=O)NC1CCCCCCC1,.,.,.,208,/,.
Cc1cc2cc(CN(Cc3cccs3)C(=S)NCC3CCCO3)c(=O)[nH]c2cc1C (configuration not stated),.,.,.,.,.,.
CC(C)OCCCn1c(=N)c(S(=O)(=O)c2ccccc2)cc2c(=O)n3ccccc3nc21,.,.,.,.,.,.
CC(C)C1N(C(N)=S)N=CC1(C)C (configuration not stated),/,/,.,664[may fluoresce violet],49[may fluoresce violet],/
O=C(Nc1nccs1)c1ccc(COc2c(F)c(F)cc(F)c2F)o1,.,.,.,.,.,.
COc1cccc2cc(C(=O)N3CCN(c4ncccn4)CC3)c(=O)oc12,.,.,.,.,.,.
Cc1ccc(NC(=O)c2nc(S(=O)(=O)Cc3ccccc3C)ncc2Cl)cc1C,.,.,.,.,.,.
CC(Sc1nnc(NC(=O)c2cc3ccccc3oc2=O)s1)c1ccccc1 (configuration not stated),.,.,72,.,.,.
N=c1c(S(=O)(=O)c2ccc(Cl)cc2)cc2c(=O)n3ccccc3nc2n1CCN1CCOCC1,.,.,.,.,.,/
CN(C)S(=O)(=O)N1CCN(S(=O)(=O)c2ccc3ccccc3c2)CC1,.,.,73,.,.,.
CCN(c1ccccc1)S(=O)(=O)c1cccc(C(=O)NCCOc2ccccc2OC)c1,/,/,.,/,/,/
Clc1nnc(NC2CCCCC2)c(Cl)c1Cl,/,/,.,/,/,/
CCCc1nnc(NC(=O)c2cc3ccccc3oc2=O)s1,.,.,.,.,.,.
CC(=O)C1=C(O)C(=O)N(CCO)C1c1ccccc1 (configuration not stated),.,.,.,.,.,.
Cc1nnc2sc(SCC(=O)Nc3nccs3)nn2c1=O,?,.,.,235[may fluoresce violet],22[may fluoresce violet],?
CN(CC(=O)Nc1ccc2c(c1)OCO2)S(=O)(=O)c1cccs1,?,.,.,302[may fluoresce violet],45[may fluoresce violet],?
CCOc1ccc(Cn2nnc(C(=O)Nc3cc(C)cc(C)c3)c2N)cc1,.,.,72,.,.,.
CC(=O)N=c1c(C#N)cc2c(=O)n3cccc(C)c3nc2n1Cc1ccco1,.,.,.,198[may fluoresce violet],.,?
Cc1cc(=O)oc2cc(OCC(=O)Nc3ccc(S(=O)(=O)N(C)C)cc3)ccc12,.,.,71,.,.,.
O=C(Cc1ccc(Cl)cc1Cl)NC1CCCCCC1,.,.,24,.,.,.
CC(=O)N1CCC(=NNC(=O)c2cc3ccccc3cc2O)CC1,.,.,/,.,42[may fluoresce violet],?
CCOC(=O)CCC(NC(=O)c1ccc(NCN2C(=O)CCC2=O)cc1)C(=O)OCC (configuration not stated),.,.,.,.,.,.
CCOc1c(Br)ccc2c1sc1nc[nH]c(=O)c12,.,.,.,183,/,.
Cc1ccc(OCc2ccc(C(=O)Nc3nccs3)o2)cc1C,?,.,.,255[may fluoresce violet],15[may fluoresce violet],?
SMILES,AGP1-GFP MLPCN,LAP4 TOR yeast,DSG3 Ab inh,MEP2 TOR yeast,RPL19A-GFP yeast,CIT2 TOR yeast
CC(C)Oc1ccccc1C1Nc2ccccc2C(=O)N1c1ccc2c(c1)OCCO2 (configuration not stated),/,.,.,210[may fluoresce violet],.,?
CCN(CC)c1ccc(/C=C/C(=O)C2C(=O)C=C(C)OC2=O)cc1 (configuration not stated),.,429[may fluoresce violet],.,462[may fluoresce violet],.,?
O=C(COC(=O)C1(c2cccc(F)c2)CCCC1)NCc1cccs1,.,.,.,.,.,.
O=C(Cn1ncc2c3ccccc3n(Cc3ccccc3)c2c1=O)NCCN1CCOCC1,?,.,.,.,29[may fluoresce violet],?
O=C(c1cncc(Br)c1)N1CCN(S(=O)(=O)c2ccccc2)CC1,?,.,.,234[may fluoresce violet],.,?
Cc1ccc2c(c1)/C(=C/c1ccc(F)cc1)C(=O)N2,.,153,.,.,.,.
